Sampled rows, rich in hits. Any-hit rate of the full collection: about 4.6%.
TRHR enhancer = allosteric enhancers of human TRH receptor; hit rate 0.66% among 360,000; AID 493056; P34981; enhancement, % at 2 µM; TRHR cells, fluo-8 calcium fluorescence, EC20 TRH enhancement; in the data active = enhancement above about 30%; note: 0% is about no effect
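TRHR-expressing cells loaded with fluo-8 calcium dye were read kinetically (ex 480/em 530) during compound addition, then stimulated with an EC20 of TRH (10 nM final). Enhancement of the Gq-mediated intracellular calcium response was scored.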
D1 antag = blocks dopamine activation of the human D1 receptor; hit rate 3.2% among 360,000; HEK293 TREx D1 cells, calcium flux, dopamine EC80; active compounds read low; P21728; activity change, negative = inhibition, % at 10 µM; in the data active = activity change below about -30%; note: % is set by controls: 0 for no effect and ±100 for the full control effect
Target sequence (P21728 whole entry, looked up): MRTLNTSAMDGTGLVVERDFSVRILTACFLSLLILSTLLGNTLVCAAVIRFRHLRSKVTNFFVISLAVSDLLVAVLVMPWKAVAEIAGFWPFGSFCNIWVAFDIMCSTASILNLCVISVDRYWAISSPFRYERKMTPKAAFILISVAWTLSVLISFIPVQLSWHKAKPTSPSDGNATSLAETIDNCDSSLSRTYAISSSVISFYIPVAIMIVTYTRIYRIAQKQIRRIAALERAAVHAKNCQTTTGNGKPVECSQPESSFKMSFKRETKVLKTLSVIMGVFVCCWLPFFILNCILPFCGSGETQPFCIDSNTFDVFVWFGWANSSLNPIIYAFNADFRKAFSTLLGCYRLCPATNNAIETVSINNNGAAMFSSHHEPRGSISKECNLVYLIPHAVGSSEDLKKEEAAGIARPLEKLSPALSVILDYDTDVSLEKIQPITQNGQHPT
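Compound effects on dopamine-evoked calcium signalling were measured in tetracycline-induced HEK293 Trex D1 cells. Dopamine at EC80 followed a 180 s compound pre-read, and fluorescence was tracked kinetically for 180 s more.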
D1 potentiator = human D1 dopamine receptor positive modulation | HEK293 TREx D1 cells, calcium flux, dopamine EC20 potentiation | hit rate 0.036% among 360,000 | AID 504651 | potentiation, % at 10 µM; in the data active = potentiation above about 30%; note: 0% is about no effect
D1 ag = human D1 receptor agonism. P21728. HEK293 T-REx D1 cells, calcium flux, agonist mode. activation, % at 2 µM. hit rate 1% among 360,000. AID 504660; note: 0% is about no effect
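Tetracycline-induced HEK293 TREx D1 cells, force-coupled to calcium signalling, were dye-loaded with a no-wash calcium kit. Compound was pin-added after a 10 s baseline. Fluorescence was read kinetically at 1 cycle/s for 180 s, with calcium rises flagged as agonism.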
TRHR agonist = activates the human TRH receptor | P34981 | TRHR cells, calcium flux fluo-8, FDSS agonist mode | activation, % at 2 µM | hit rate 0.18% among 360,000; note: 0% is about no effect
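TRHR-expressing cells loaded with fluo-8 calcium dye; 23 nL library compound pin-transferred, kinetic FDSS fluorescence (Ex 480/Em 530) recorded about 180 s for agonist-induced calcium release, before a 10 nM TRH EC20 addition for potentiator mode.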
* = called active by the depositor. Cut-off read from the data, not from the text of the source, unless noted: active = activation above about 30%; inactive = the rest.

What do the screens show for `CCCCCCCCCCCCOC(=O)C[N+](C)(C)C`?
TRHR enhancer: -7.6; D1 antag: -34.6*; D1 potentiator: 4.7; D1 ag: 43.5*; TRHR agonist: 0.2

Results for CCOCCn1c(=NC(=O)c2ccc3c(c2)OCCO3)sc2cc(OCC)ccc21 ?
TRHR enhancer: -2.0; D1 antag: -30.8*; D1 potentiator: -4.4; D1 ag: 0.4; TRHR agonist: 0.2

How did Cc1cccc(CN2CCN(CC(=O)Nc3c(C)cccc3C)S2(=O)=O)c1 do in these assays?
TRHR enhancer: -0.4; D1 antag: 3.1; D1 potentiator: 4.2; D1 ag: 5.0; TRHR agonist: 35.8*

What do the screens show for `COc1ccc(N2CCN(C(=O)c3cc4c(s3)CCCCC4)CC2)cc1`?
TRHR enhancer: 3.7; D1 antag: -57.3*; D1 potentiator: -11.2; D1 ag: 1.4; TRHR agonist: 0.1

What do the screens show for `COc1ccc(C)cc1NC(=O)Cn1c(=O)c(C(F)(F)F)nc2ccccc21`?
TRHR enhancer: 0.2; D1 antag: -11.7; D1 potentiator: -1.9; D1 ag: 4.6; TRHR agonist: -0.1

Results for COc1ccc(CCNC(=S)NC2CCN(Cc3ccccc3)CC2)cc1 ?
TRHR enhancer: 0.0; D1 antag: -28.0; D1 potentiator: -2.5; D1 ag: 41.7*; TRHR agonist: 3.4

What do the screens show for `COc1cc(C(=O)Nc2ccc3nc(N4CCOCC4)sc3c2)cc(OC)c1OC`?
TRHR enhancer: 10.7; D1 antag: -22.3; D1 potentiator: 4.5; D1 ag: 0.8; TRHR agonist: 1.0

What do the screens show for `CCOC(=O)C1(CC2CC2)CCN(Cc2cn[nH]c2-c2cccc(F)c2)CC1`?
TRHR enhancer: -3.9; D1 antag: -38.1*; D1 potentiator: -7.3; D1 ag: 1.1; TRHR agonist: 1.7

Results for Fc1ccc(C(CCCn2nnc(-c3cccnc3)n2)c2ccc(F)cc2)cc1 ?
TRHR enhancer: 1.0; D1 antag: -30.1*; D1 potentiator: -6.5; D1 ag: 17.0; TRHR agonist: 0.9

Results for Cc1onc(-c2c(Cl)cccc2Cl)c1C(=O)N1CCOCC1 ?
TRHR enhancer: 5.6; D1 antag: 1.2; D1 potentiator: -0.3; D1 ag: 4.3; TRHR agonist: 0.5

How did C=CCNC(=O)CN(c1ccc(F)cc1)S(=O)(=O)c1ccc(OC)cc1 do in these assays?
TRHR enhancer: 3.0; D1 antag: -48.9*; D1 potentiator: -11.8; D1 ag: 3.2; TRHR agonist: 0.0

How did Cc1cc2c(s1)c1cnn(Cc3ccc(C#N)cc3)c(=O)c1n2C do in these assays?
TRHR enhancer: 2.1; D1 antag: -15.8; D1 potentiator: -4.5; D1 ag: 4.5; TRHR agonist: 0.3

Results for COc1ccc(OCC(=O)Nc2ccc(N3CCN(Cc4ccccc4F)CC3)cc2)cc1 ?
TRHR enhancer: -4.9; D1 antag: -2.8; D1 potentiator: -7.2; D1 ag: 2.9; TRHR agonist: 0.3

How did COc1ccc(OC)c(C2CC(=O)N(c3cccc(C)c3)C3=C2C(=O)OC3)c1 (stereo unspecified) do in these assays?
TRHR enhancer: 35.5*; D1 antag: -10.1; D1 potentiator: -3.8; D1 ag: -1.2; TRHR agonist: 0.8

Results for Clc1ccc(Cn2c(/C=C/c3ccco3)nc3ccccc32)cc1 ?
TRHR enhancer: -2.7; D1 antag: -8.8; D1 potentiator: -5.7; D1 ag: 2.7; TRHR agonist: 0.0

Results for CCN(CC)C(=O)Cn1cc(SCC(=O)Nc2ccccc2F)c2ccccc21 ?
TRHR enhancer: 3.3; D1 antag: -14.4; D1 potentiator: -4.9; D1 ag: 10.5; TRHR agonist: -0.4

How did COc1ccccc1NC(=O)CSc1nc2ccccc2c(=O)n1C do in these assays?
TRHR enhancer: -6.8; D1 antag: -33.7*; D1 potentiator: 40.5*; D1 ag: 17.1; TRHR agonist: -1.3

Results for COc1cc(CNCCO)cc(Br)c1OCc1ccccc1Cl ?
TRHR enhancer: 2.4; D1 antag: 9.0; D1 potentiator: 4.5; D1 ag: 69.0*; TRHR agonist: 0.7

What do the screens show for `O=C(CCN1CCC(c2ccccc2)C1)c1cccs1` (stereo unspecified)?
TRHR enhancer: -1.5; D1 antag: 0.2; D1 potentiator: -2.4; D1 ag: -0.8; TRHR agonist: -0.7

How did COc1ccc(CCN(C)Cc2ccc(OC)c(OCc3ccccc3)c2)cc1OC do in these assays?
TRHR enhancer: -1.5; D1 antag: -16.0; D1 potentiator: -5.2; D1 ag: 8.1; TRHR agonist: 0.4

Results for CSc1ccccc1C(=O)NC1CCSc2ccccc21 (stereo unspecified) ?
TRHR enhancer: -11.7; D1 antag: -41.0*; D1 potentiator: -3.9; D1 ag: -0.7; TRHR agonist: -1.6

What do the screens show for `CCCOc1cccc(C2C(C(=O)c3ccco3)=C(O)C(=O)N2c2nnc(C)s2)c1` (stereo unspecified)?
TRHR enhancer: 12.4; D1 antag: 5.5; D1 ag: 76.0*; TRHR agonist: 8.7

How did NC(=O)c1ccc(NC(=O)COc2coc(CN3CCc4ccccc4C3)cc2=O)cc1 do in these assays?
TRHR enhancer: 1.4; D1 antag: -17.4; D1 potentiator: -1.4; D1 ag: 0.4; TRHR agonist: 0.1

How did Cc1ccc(NC(=O)C(=O)NC2CCCCC2)cc1 do in these assays?
TRHR enhancer: -1.5; D1 antag: -13.5; D1 potentiator: 12.2; D1 ag: 2.2; TRHR agonist: 0.0

What do the screens show for `CCOC(=O)CNC(=S)N(CCCN1CCN(C)CC1)Cc1cccs1`?
TRHR enhancer: 3.5; D1 antag: -0.3; D1 potentiator: 12.8; D1 ag: 2.2; TRHR agonist: 0.6

What do the screens show for `CCOC(=O)C1=C(COC(=O)CCc2ccc(CC)cc2)NC(=O)NC1C` (stereo unspecified)?
TRHR enhancer: 8.8; D1 antag: 29.8; D1 potentiator: 3.2; D1 ag: -0.1; TRHR agonist: -0.6

How did Cc1ccc(C)c(N(C)C(=O)c2cc3c(s2)-c2ccccc2OC3)c1 do in these assays?
TRHR enhancer: 8.3; D1 antag: 7.7; D1 potentiator: 2.0; D1 ag: -1.3; TRHR agonist: -0.3

How did NC(=O)c1ccc[n+](CC(=O)c2ccc(Cl)c(Cl)c2)c1 do in these assays?
TRHR enhancer: 3.5; D1 antag: -83.3*; D1 potentiator: -3.8; D1 ag: -0.7; TRHR agonist: 0.3

What do the screens show for `COc1ccc(CCN2CC34C=CC(O3)C(C(=O)NCc3ccccc3Cl)C4C2=O)cc1OC` (stereo unspecified)?
TRHR enhancer: -3.7; D1 antag: -4.9; D1 potentiator: -4.7; D1 ag: 1.8; TRHR agonist: -0.6

What do the screens show for `O=C(Nc1ccc(Oc2cccc(C(F)(F)F)c2)nc1)c1ccco1`?
TRHR enhancer: -3.8; D1 antag: -40.6*; D1 potentiator: -1.1; D1 ag: 12.3; TRHR agonist: 1.8

How did C=CCC1NS(=O)(=O)OC(COC)C1C (stereo unspecified) do in these assays?
TRHR enhancer: 0.4; D1 antag: 3.1; D1 potentiator: 7.0; D1 ag: 1.1; TRHR agonist: 0.1

Source: PubChem BioAssay
